DAX1 inh-1 – inhibits human nuclear receptor DAX1 | AID 504766 | hit rate 0.99% among 340,000 | inhibition, % at 6.75 µM | HEK293 Gal4-DAX1 luciferase reporter, luminescence | P51843;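 active means inhibition above the mean over all tested compounds plus 3 SD, cut at about 4.2% in these data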;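 further: 0% = DAX1-transfected cells with DMSO and 100% = empty-vector control cells with DMSO; inhibition shows as a rise in luminescence from relieved DAX1 repression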
Target sequence (P51843 207-470 limits assumed): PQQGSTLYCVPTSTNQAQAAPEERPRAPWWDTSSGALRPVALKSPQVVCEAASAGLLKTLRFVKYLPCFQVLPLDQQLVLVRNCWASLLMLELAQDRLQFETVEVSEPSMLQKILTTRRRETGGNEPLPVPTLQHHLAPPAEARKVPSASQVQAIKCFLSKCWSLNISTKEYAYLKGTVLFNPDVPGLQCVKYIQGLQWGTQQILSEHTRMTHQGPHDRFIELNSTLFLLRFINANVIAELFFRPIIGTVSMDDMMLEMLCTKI
DAX1 inh-2 – blocks DAX1 repression of SF-1 activated StAR promoter. AID 652010. hit rate 1.1% among 370,000. inhibition, % at 6.8 µM. HEK293T StAR-luciferase reporter, SF-1/DAX-1 repression relief;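 active means inhibition above the mean over all tested compounds plus 3 SD, cut at about 3.6% in these data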;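 further: 0% = DAX-1 cells with DMSO and 100% = cells lacking DAX-1 with DMSO; higher inhibition means more luminescence from relief of DAX-1 repression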
Wee1 degr inh – inhibitors of human Wee1 degradation | P30291 | HeLa Luc-Wee1K328M stability, luciferase luminescence; 100% = proteasome inhibitor MG132 effect | reporter increase, % at 5 µM | hit rate 1.2% among 220,000;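 active means activation above the mean of all tested compounds plus 3 SD, set per screening run, cut at about 8.8% in these data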;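 further: cells exposed to compound for 20 h before luminescence read; 0% = DMSO alone and 100% = MG132 at 30 µM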
hcDAF12 agonist – activates DAF-12 receptor from parasite H. contortus; HEK293 hcDAF-12 lit1-tk-luc reporter, luminescence; 0% DMSO, 100% Δ7-dafachronic acid; activation, % at 6.8 µM; hit rate 1.4% among 370,000; AID 652067;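 active means activation above the mean of all tested compounds plus 3 SD, cut at about 5.5% in these data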;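 further: 100% = response to 3 µM Δ7-dafachronic acid high control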
ssDAF12 agonist – S. stercoralis DAF-12 activation, primary screen. HEK293 ssDAF-12/GRIP1 lit1-tk-luc reporter, luminescence; % of 3 µM dafachronic acid response. activation, % at 6.8 µM. hit rate 1% among 370,000. AID 652126;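 active means activation above the mean over all tested compounds plus 3 SD, cut at about 0.9% in these data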;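 further: 0% = DMSO-only wells and 100% = 3 µM delta7-dafachronic acid wells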
hgDAF12 agonist – activates the H. glycines DAF-12 receptor ligand-binding domain; HEK293 GAL4-hgDAF12 UAS-luciferase reporter, agonist luminescence; normalized to butyrate control; activation, % at 6.8 µM; hit rate 1.8% among 370,000;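 active means activation above a cutoff set at the mean of all screened compounds plus 3 SD, cut at about 10% in these data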;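 further: 0% = DMSO wells and 100% = sodium butyrate wells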
An asterisk follows results filed as active; . = no result shown. This is a sample that favours compounds with a hit; in the whole collection about 4.6% have one here.

SMILES	DAX1 inh-1	DAX1 inh-2	Wee1 degr inh	hcDAF12 agonist	ssDAF12 agonist	hgDAF12 agonist
CN(C)CCC(c1ccccc1)c1ccccn1 (centres undefined)	-1	-1	16*	-1	-1	4
COc1ccc(CCNC(=O)C(C(=O)c2ccccc2)n2ccccc2=O)cc1OC (centres undefined)	-1	0	11*	2	-1	1
O=C(NCCc1ccccc1)Nc1nnc([C@@H]2C[C@H](O)[C@@H](CO)O2)s1	.	0	.	-1	-1	0
O=[N+]([O-])c1cccc(OC[C@@H](O)CN2CCC(C(O)(c3ccccc3)c3ccccc3)CC2)c1	.	0	.	-2	-1	-2
CC1COCC(C)N1S(=O)(=O)c1ccc2c(c1)CCN2C(=O)C1CCC1 (centres undefined)	.	-1	.	0	-1	0
COC(=O)c1ccc(CNC(=O)CC[C@H]2O[C@@H](n3cc(C)c(=O)[nH]c3=O)C[C@@H]2O)cc1	.	0	.	-1	-1	0
COc1ccccc1Cc1nc(-c2cccnc2)no1	2	-1	4	-1	-1	2
C[C@@H]1CN([C@@H](C)CO)C(=O)c2cc(C#CCN(C)C)cnc2O[C@H]1CN(C)Cc1ccc2c(c1)OCO2	0	0	.	2	-1	3
COc1cc(C2C(C#N)=C(N)Oc3cc4c(cc32)OCO4)cc(OC)c1OC (centres undefined)	1	4.4*	1	0	-1	-1
CCN(CC)C(=O)Cn1cc(S(=O)(=O)CC(=O)Nc2ccc3c(c2)OCCO3)c2ccccc21	1	0	4	0	2.0*	2
Cc1cc(NC(=O)CSc2ccccn2)cc(NC(=O)CSc2ccccn2)c1	0	0	.	1	-1	0
CCCC(=O)N1CCC1(C)C(=O)Nc1cc(-c2ccccc2)nn1C (centres undefined)	.	3.9*	.	3	0	12*
Nc1ccccc1-c1nc2ccccc2[nH]1	3	4.0*	3	2	-1	11*
CN(C)CCNC(=O)C1(C)Cc2c(-c3cccc(C(F)(F)F)c3)ccnc2O1 (centres undefined)	.	1	.	-2	-1	3
CCOc1ccc2c(c1)c(N=Nc1cccc(C(=O)O)c1)c(O)n2C	-2	1	-2	3	-1	7
CCC(C)CCN1C(Nc2ccccc2)=NC[C@@H]1CC(C)C (some centres undefined)	4.8*	0	.	-1	-1	2
COc1ccc(CN(CCN2CCOCC2)C(=O)c2cc(F)ccc2F)cc1OC	.	0	.	-3	-1	-2
CCc1ccc(-c2ccc(SCc3ccccn3)nn2)cc1	0	1	9.1*	1	-1	10
NC(=S)N(c1ccccc1)c1ccccc1	-1	0	9.6*	-1	-2	0
CC1(C)COC(c2ccc3c(c2)OCO3)OC1	-1	-2	.	0	-1	2
COC(=O)C/C=C/N(Cc1ccccc1OC)S(=O)(=O)CCl	0	0	.	-2	-1	-2
C#Cc1cccc(NC(=O)c2ccc(Cl)cc2Cl)c1	2	2	3	4	0	12*
Cc1nn(CCOc2ccccc2)c(=O)n1-c1c(F)cccc1F	3	2	3	2	-1	11*
COC(=O)/C=C1\OC(C2CC2)c2ccccc21 (centres undefined)	.	1	.	1	-1	1
CCN(CC)c1ccc(N=C2C=CC(=O)C=C2NC(C)=O)cc1	.	3.9*	.	3	0	8
SMILES	DAX1 inh-1	DAX1 inh-2	Wee1 degr inh	hcDAF12 agonist	ssDAF12 agonist	hgDAF12 agonist
CC(=O)Nc1c(-c2ccc(F)cc2)nc2ncccn12	.	-1	.	1	-1	0
O=C1C(c2ccccc2)=NCCN1C(c1ccc(F)cc1)c1nc2ccccc2[nH]1 (centres undefined)	.	0	.	6.1*	0	2
Brc1ccc(-c2nnc(Cc3ccccc3)o2)cc1	.	1	-1	1	-2	7
O=c1[nH]c(-c2ccco2)nc2sc3c(c12)CCCC3	2	3	4	2	1	13*
O=C(NCCc1ccccc1)c1c[nH]c2c(F)cccc2c1=O	2	0	.	5.6*	0	7
Cc1ccc(CC(=O)N2CCN(c3ccc([N+](=O)[O-])cc3)CC2)cc1	-2	-1	.	-4	-1	-1
